Integrin act MD = activates integrin-mediated alleviation for muscular dystrophy | alpha7betagal myoblasts, beta-gal FDG fluorescence, 48 h | 350,000 compounds, 0.064% hits | Potency, µM (top dose mostly 38.3 µM), without a hit: at the highest dose activation, actives largely listed as activators;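 also: potency is read from the fitted curve at half-maximal effect; 100% = response of the positive control SU9516; nearly all actives have a fitted effect of over 60% in size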
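alpha7betagal+/- myoblasts (passage 13, 250/well) treated 48 h at 37C with compounds at 1:260 dilution of DMSO stock. Lysed, then beta-galactosidase activity read as FDG fluorescence (ex 480/em 540) after 30 min, with pre-read for autofluorescence.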
PKM2 activator = activators of human pyruvate kinase M2. 260,000 compounds, 0.34% hits. AID 1631. P14618. Potency, µM (series often up to 57.5 µM), without a hit: at the top dose activation, most hits filed as activators. purified PKM2, Kinase-Glo ATP luminescence, activation; response scale: 0% is enzyme alone, no compound; also: potency is read from the fitted curve at half-maximal effect; % is scaled to controls: 0 for no effect and ±100 for the full control effect; nearly all actives have a fitted effect of over 55% in size
Target sequence (P14618 whole entry, looked up): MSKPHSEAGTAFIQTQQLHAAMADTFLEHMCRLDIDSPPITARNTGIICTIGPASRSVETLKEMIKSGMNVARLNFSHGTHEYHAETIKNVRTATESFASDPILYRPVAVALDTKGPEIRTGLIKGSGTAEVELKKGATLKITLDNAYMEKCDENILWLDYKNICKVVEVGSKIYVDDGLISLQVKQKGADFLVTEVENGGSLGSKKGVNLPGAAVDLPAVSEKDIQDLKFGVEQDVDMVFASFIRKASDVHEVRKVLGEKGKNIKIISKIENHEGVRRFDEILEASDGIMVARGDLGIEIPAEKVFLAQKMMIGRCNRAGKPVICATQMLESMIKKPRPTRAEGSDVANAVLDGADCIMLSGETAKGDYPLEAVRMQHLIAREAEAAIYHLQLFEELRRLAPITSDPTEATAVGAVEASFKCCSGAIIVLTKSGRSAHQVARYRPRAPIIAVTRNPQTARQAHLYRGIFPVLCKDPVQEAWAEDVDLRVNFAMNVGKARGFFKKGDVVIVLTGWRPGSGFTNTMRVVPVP
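ATP formation by purified human PK-M2, quantified via coupled luciferase luminescence after 1 h at room temperature with 0.1 mM ADP and 0.5 mM PEP final.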
BRCA1 expr up = BRCA1 expression activation. MCF7-BRCA1-FFLuc reporter, luminescence, 48 h; response scale: scaled: vehicle 0%, 10 µM genistein 100%. Potency, µM (doses to about 46.1 µM), inactives show at the highest dose activation, actives largely listed as activators. 380,000 compounds, 1.1% hits. AID 624202; also: potency is read from the fitted curve at half-maximal effect; nearly all actives have a fitted effect of over 80% in size
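Using MCF7 cells harboring a BRCA1 firefly luciferase reporter, plated 2 h before compound pinning, the screen measured luminescence after 48 h incubation. Responses were normalized to DMSO and 10 microM genistein, then fitted for concentration-effect.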
Apoferritin bind = binds horse apoferritin like a general anesthetic; P02791; apoferritin/1-aminoanthracene competitive binding, fluorescence; Potency, µM (series often up to 77.5 µM), inactives show at the top dose activity change, negative = displacement, hits mostly inhibitors; 350,000 compounds, 0.074% hits; AID 485281; also: potency is read from the fitted curve at half-maximal effect; % is scaled to controls: 0 for no effect and ±100 for the full control effect; nearly all actives have a fitted effect of over 20% in size
Target sequence (P02791 2-175 limits assumed): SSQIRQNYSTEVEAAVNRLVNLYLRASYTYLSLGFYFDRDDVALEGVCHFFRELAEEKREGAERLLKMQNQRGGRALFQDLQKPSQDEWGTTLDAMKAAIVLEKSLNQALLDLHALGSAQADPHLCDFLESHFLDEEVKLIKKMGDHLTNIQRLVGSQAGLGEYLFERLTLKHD
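In PBS, apoferritin at 10 uM is loaded with 1-AMA from a 50% saturated solution. After 10 min of compound exposure at ambient temperature, reduced 535 nm fluorescence indicates probe displacement.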
IL2 activator = activates IL-2 in a cell-based reporter assay. IL-2 activation reporter assay, cell-based qHTS; stimulated with anti-CD3/CD4/CD28 beads; in transgenic mouse T cells. activation, % (series mostly up to about 46 µM). 360,000 compounds, 0.065% hits; in the data active = activation above about 50%; inconclusive = mostly about 30% to 49%; also: 0% is about no effect
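Unstimulated transgenic mouse T cells preincubated 60 min with compound, then stimulated with anti-CD3/anti-CD4-coated beads plus anti-CD28 for 18 h at 37 degrees C. IL-2 response read as EGFP and DsRed fluorescence by plate cytometry.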
* hit, by the source's call; ? = inconclusive; . = no result shown; [ ] = remark or other dose. The list is not random: actives were taken first. Their share in the collection is about 1.3%. Unless noted, calls follow the shape of the dose curve; as a rule, active = well fitted curve in the direction sought with a large enough effect; inconclusive = small, poorly fitted or top-dose-only effect, or another doubt; inactive = no such curve, though single readings can be large; an effect the other way counts as inactive or inconclusive.

SMILES	Integrin act MD	PKM2 activator	BRCA1 expr up	Apoferritin bind	IL2 activator
CCOC(=O)c1cc(-c2nnc(-c3ccc(Cl)cc3)o2)c(C)nc1C	0.0%	-5.9%	-0.7%	-5.1%	2.6
Cc1ccc(S(=O)(=O)n2nc(-c3ccco3)nc2SCc2ccccc2)cc1	-3.0%	-3.9%	11.2µM*	?	-1.4
COC(=O)c1ccccc1OCc1cc(=O)oc2ccc(C)cc12	.	.	-30.3%	.	-0.6
O=C(Nc1ccc(Br)cc1)c1cnccn1	-21.1%	-9.5%	8.91µM*	-14.5%	2.9
O=C(NCCC1CCCC1)c1cccs1	-18.6%	-3.6%	11.2µM*	?	-1.4
COc1cccc(C(=O)NCCC2=CCCCC2)c1	-8.6%	1.1%	?	28.2µM*	0.0
CC1=NN(C(N)=S)C(=O)C1N=Nc1ccc(S(N)(=O)=O)cc1 (stereo not given)	?	-0.6%	25.9%	-22.7%	0.3
Cc1cc(OC(C)C(=O)Nc2cccc(-c3nc4ccccc4o3)c2)cc(C)c1Cl (stereo not given)	.	.	70.6%	6.0%	.
CCOC(=O)c1c(C)oc2ncnc(N3CCN(c4ccccc4F)CC3)c12	.	.	.	-0.6%	.
CC(=O)Oc1oc(-c2ccccc2)nc1C=Nc1ccccc1	11.0%	2.4%	-3.1%	-15.5%	-2.3
COc1cc(NC(=O)c2cc(Cl)ccc2Cl)ccc1NC(=O)c1cc2ccccc2o1	.	.	.	51.7%	.
COc1cccc(NC(=O)CSC2=C(C#N)C(c3ccco3)C3=C(CCCC3=O)N2)c1 (stereo not given)	-30.1%	0.794µM*	-2.6%	-13.9%	-1.3
O=S(=O)(c1ccc2c(c1)OCCO2)N1CCN(S(=O)(=O)c2c(F)cc(F)cc2F)CC1	.	.	-3.8%	.	-1.2
O=C(NCC(O)c1ccccc1)c1cccs1 (stereo not given)	7.1%	.	7.08µM*	-7.0%	-0.2
Cc1ccc(OCCNC(=O)CNC(=O)Cc2cccc3ccccc23)cc1	.	.	2.3%	.	.
CC(C)OCCCNC(=O)c1ccc2c(c1)ncn2C1CCCC1	7.5%	-3.7%	11.2µM*	-6.3%	-0.1
COc1ccc(OC)c(S(=O)(=O)N2CCCCCC2)c1	-3.4%	4.7%	-1.7%	-11.4%	0.3
Fc1ccc(N/N=C/c2cccnc2)c(F)c1	9.0%	0.3%	5.62µM*	-14.9%	2.1
CCNC(=O)C1CCCN(c2nn3cc(-c4ccc(C)cc4)nc3s2)C1 (stereo not given)	.	.	.	-2.4%	.
O=C(O)c1ccccc1NS(=O)(=O)c1cccc(-n2sc3ccccc3c2=O)c1	40.8%	2.51µM*	-29.6%	6.9%	-0.3
CCc1nc2oc3ccccc3c(=O)c2cc1C(=O)OC	13.0%	.	3.16µM*	5.6%	0.4
Cc1cc(N/N=C/c2cccc(Cl)c2)nc(-n2nc(C)cc2C)n1	-34.1%	-1.1%	-74.9%	5.2%	0.0
C=CCN(CC=C)S(=O)(=O)c1ccc(NC(=S)NC(=O)c2ccco2)cc1	-1.6%	-3.7%	-27.2%	17.8µM*	-0.6
Nc1ccc2nc3c(=O)n(C4CCCCC4)c(=O)[nH]c3nc2c1	-23.5%	1.0%	7.08µM*	144.1%	1.7
Cc1nc2c(c(=O)[nH]1)CSCC2	.	.	.	3.6%	.
SMILES	Integrin act MD	PKM2 activator	BRCA1 expr up	Apoferritin bind	IL2 activator
O=C(Cc1ccc(Cl)cc1)Nc1ccc(Br)cn1	?	.	12.6µM*	2.0%	-1.4
CCOc1ccc(N=C2NC(=O)S/C2=C\c2ccc(N(C)C)cc2)cc1	-37.9%	-6.6%	3.16µM*	-6.7%	9.4
CN1CCN(C(=S)c2ccc(-c3cc(Cl)ccc3Cl)o2)CC1	-16.6%	-0.4%	16.3%	-15.0%	-0.8
CCC(CC)C(=O)N1c2ccccc2C(C)(c2ccccc2)CC1(C)C (stereo not given)	.	.	.	2.3%	.
O=C(Nc1ccc2nccnc2c1)Nc1ccccc1Cl	4.0%	.	10µM*	-2.6%	-0.6
O=c1ccc2ccc(OS(=O)(=O)O)cc2o1	.	.	.	596.8%	.
Cc1cc(C(=O)Nc2ccc(N3CCCC3)c(Cl)c2)ccc1[N+](=O)[O-]	21.5%	7.1%	10µM*	3.8%	-4.5
Cn1nc(-c2cccnc2)nc2c(=O)n(C)c(=O)nc1-2	.	.	-79.7%	.	.
O=C(CCCN1C(=O)c2ccccc2C1=O)NCCC1=CCCCC1	10.2%	-8.3%	-5.2%	-0.6%	-3.3
CC(C)(C)CNc1nc(C#N)nc(Nc2ccccc2)n1	.	.	.	-17.4%	.
COc1ccc(/[N+]([O-])=C/c2ccco2)cc1	7.4%	.	8.91µM*	.	2.2
CC(C)(C)c1csc(NC(=O)c2ccncc2)n1	-46.6%	-1.2%	1.9%	-16.2%	0.7
CCOC(=O)c1sc(=N)n(-c2ccc(OC)cc2)c1C	2µM*	0.1%	?	-17.6%	0.8
C=C1NN(CC#N)C(=O)N1c1ccc(OCc2ccccc2)cc1	.	.	10µM*	.	.
CCOC(=O)Cc1c(C(=O)OCC)nnc2c(-c3ccccc3)c(C)nn12	.	.	-3.1%	?	.
O=C(CSc1ncn[nH]1)Nc1ccc([N+](=O)[O-])cc1Br	7.9%	7.08µM*	34.6%	-6.6%	0.0
Cc1cccc(-c2nn3c(=O)cc(CN4CCN(S(=O)(=O)c5ccc(Cl)cc5)CC4)nc3s2)c1	.	.	0.0%	-6.9%	.
CC1=C(C)/C(=N\OS(=O)(=O)c2ccccc2)C=CC1=O	-69.2%	?	-92.7%	28.2µM*	-3.4
COCc1nnc(NC(=O)c2cc3ccccc3o2)s1	25.1%	.	6.31µM*	2.4%	-1.8
O=C(CNC(=O)c1cccs1)c1ccc(Br)cc1	-7.9%	.	5.62µM*	-2.7%	5.0
O=C(CSc1cn(Cc2ccccc2)c2ccccc12)N1CCOCC1	-4.1%	-9.1%	7.94µM*	-4.7%	-2.8
O=C(NCc1cccs1)c1csc2c1CCCCC2	36.4%	-2.1%	63.5%	?	-1.9
Cn1c2c(c3cnc4cc(Cl)ccc4c31)CN(Cc1ccc(Cl)cc1)CC2	.	.	11.5%	.	.
O=C(Cc1cccs1)Nc1ccc(-c2nc3ccccc3[nH]2)cc1	-14.0%	-14.3%	5.62µM*	-12.1%	-0.2
O=c1oc2ccc(Br)cc2cc1S(=O)(=O)c1ccc(F)cc1	-0.9%	2.82µM*	-75.0%	-18.0%	-0.6
CC(C)C[C@H](NC(=O)[C@@H](N)Cc1ccccc1)C(=O)N[C@@H](Cc1ccccc1)C(=O)N[C@@H](CCC(N)=O)C(=O)N1CCC[C@H]1C(=O)N[C@@H](CCC(N)=O)C(=O)N[C@@H](CCCN=C(N)N)C(=O)N[C@@H](Cc1ccccc1)C(N)=O	.	.	.	-8.2%	.
O=C(NC(=S)Nc1ccc2nc[nH]c2c1)c1ccccc1	-22.3%	-2.9%	3.98µM*	-5.8%	-0.6
Cc1cc(C)c(C)c(C(=O)C2OC(=O)C(C)(C)C(=O)C2(C)C)c1C (stereo not given)	-3.2%	-3.1%	9.6%	-22.9%	-0.3
N=c1c(S(=O)(=O)c2ccc(Cl)cc2)cc2c(=O)n3ccccc3nc2n1Cc1cccnc1	35.1%	0.8%	21.4%	-4.6%	151.1*
